Results filed as inconclusive are left out. Where a call stands in place of a potency, no number is given. Unmarked numbers belong to inactive results. Activity calls are given as the source filed them. Calls come from the whole dose curve; as a rule, active = well fitted inhibition curve with a large enough effect; inconclusive = small, poorly fitted or top-dose-only effect; inactive = no such curve, though single readings can be large or run the other way.
Test: Primary qHTS for small molecule stabilizers of the endoplasmic reticulum resident proteome: Secreted ER Calcium Modulated Protein (SERCaMP) assay (AID 1508630)
Settings: SH-SY5Y GLuc-SERCaMP (Gaussia luciferase released on ER calcium loss) secretion, thapsigargin, luminescence; series mostly up to 38.4 µM
Description: Assay Provider: Brandon K. Harvey Ph.D.
National Institute on Drug Abuse, National Institutes of Health, Baltimore, MD
Endoplasmic reticulum (ER) dysregulation is associated with human pathologies including neurodegenerative, cardiovascular, muscular, and diabetic conditions. Maintenance of ER calcium is critical for functions of the ER and its depletion can lead to loss of ER resident proteins, in a process termed exodosis. Therapeutic compounds capable of attenuating the redistribution of ER proteins under pathological conditions may slow or stop disease progression. To identify such compounds, we performed a quantitative high-throughput screen (qHTS) using the SERCaMP assay, which monitors secretion of ER resident proteins triggered by calcium depletion.
SERCaMP was initially developed as a reporter of ER calcium homeostasis using a Gaussia luciferase with a modified signal peptide and carboxy-terminus (GLuc-SERCaMP), modifications that confer secretion of the reporter in response to ER calcium depletion (Henderson et al., 2014). The assay was used to screen 9,501 compounds, including a collection of drugs approved by the FDA (US), EMA (EU), NHI (Japan), and HC (Canada) regulatory agencies (Huang et al., 2011). Since the SERCaMP reporter reflects the exodosis phenomenon (Trychta et al., 2018a), compounds identified in the screen have the potential to prevent exodosis by different mechanisms such as stabilizing ER calcium or augmenting ERS retrieval.
1. Henderson, M.J., Wires, E.S., Trychta, K.A., Richie, C.T., and Harvey, B.K. (2014). SERCaMP: a carboxy-terminal protein modification that enables monitoring of ER calcium homeostasis. Mol Biol Cell 25, 2828-2839.
2. Huang, R., Southall, N., Wang, Y., Yasgar, A., Shinn, P., Jadhav, A., Nguyen, D.T., and Austin, C.P. (2011). The NCGC pharmaceutical collection: a comprehensive resource of clinically approved drugs enabling repurposing and chemical genomics. Sci Transl Med 3, 80ps16.
3. Trychta, K.A., Back, S., Henderson, M.J., and Harvey, B.K. (2018a). KDEL Receptors Are Differentially Regulated to Maintain the ER Proteome under Calcium Deficiency. Cell Rep 25, 1829-1840 e1826.
SEQUENCE No. (1, 2, 3, etc.); […] (e.g., Cells, Incubation, Reagent, etc.); VALUE and DESCRIPTION.
1; Reagent; 5 uL; 1000 SH-SY5Y cells per wells
3; Compound; 23 nL; Control inhibitor / compound library
5; Reagent; 100 nM; Thapsigargin
7; Reagent; 1 uL; 0.5x coelenterazine
8; Detection; Luminescence; ViewLux imaging system
NOTES (numbers refer to sequence above)
1; SH-SY5Y human neuroblastoma cells stably expressing GLuc-SERCaMP (SH-SY5Y-GLuc-ASARTDL) cells were seeded in 1,536 well white tissue culture treated plates (Corning, Cat# 7464) in DMEM-high glucose-sodium pyruvate (ThermoFisher Scientific, Cat #10569) supplemented with 10% bovine growth serum (Hyclone), 10 U/ml penicillin (Gibco), 10 ug/ml streptomycin (Gibco), and 20 mM HEPES.
2; Assay plates were incubated for 5 hour at 37C in a humidified incubator containing 5% CO2.
3; qHTS libraries (23 nl, final concentrations of 1.53 uM, 7.67 uM, 38.3 uM) or controls (neutral control: DMSO, positive control: dantrolene) were added using a Kalypsis pin-tool Robotic System equipped with 1536 pinheads.
4; Cells were then incubated for 16 hours at 37C, 5% CO2.
5; Thapsigargin was added at 100 nM to deplete ER calcium stores.
6; Cells were incubated for 4 hour (37 °C, 5% CO2)
7; Gaussia luciferase in the medium was measured by adding 1 ul of 0.5x coelenterazine (final concentration 0.07x) prepared in Gaussia Luciferase Glow Assay Buffer (Pierce), without addition of the Cell Lysis Buffer Reagent.
8; Luminescence was measured using a ViewLux […] CCD imaging system (Perkin Elmer) equipped with clear filters. […] The same controls were also used for the calculation of the Z' factor, a measure of assay quality control, as previously described (Zhang et al., 1999). […]

SMILES	Potency	activity change, negative = inhibition
NCCNC(=O)Cc1ccc(NC(=O)Cc2ccc(Nc3ncnc4c3ncn4[C@@H]3O[C@H](CO)[C@@H](O)[C@H]3O)cc2)cc1	inactive	
NC(C(=O)O)c1cc(O)c(Cl)c(O)c1 (stereo not given)	inactive	
COc1ccc2[nH]c(I)c(CCNC(C)=O)c2c1	inactive	
Cc1cccc(/C=C\c2ccccc2)n1	inactive	
CC1(C)CO[C@H](CC(=O)O)CN1	inactive	
NCCNS(=O)(=O)c1cccc2cnccc12	inactive	
C[C@@H]1Nc2ccc(Cl)cc2S(=O)(=O)N1	inactive	
CC(C)NC[C@H](O)c1ccc(NS(C)(=O)=O)cc1	inactive	
COc1ccc(OC)c2c(=S)c3ccccc3[nH]c12	inactive	
CCCCCCCCCCCCCCCC(=O)N[C@H](CN1CCOCC1)[C@H](O)c1ccccc1		2.84% [at 3.88 µM]
C[N+](C)(C)CCC(=O)c1cccc2ccccc12	inactive	
CNC(=O)[C@H]1O[C@@H](n2cnc3c(NCc4cccc(I)c4)nc(Cl)nc32)[C@H](O)[C@@H]1O	inactive	
N[C@H](CCC(=O)NCC(=O)O)C(=O)O	inactive	
Clc1cccc(Nc2nnc(-c3ccccc3)c3ccccc23)c1	inactive	
COC(=O)Nc1ccc2[nH]cc(CCNC(C)=O)c2c1	inactive	
CCCCCCCCC#CCC#CCC#CCCCC(=O)O		-14.3% [at 3.88 µM]
CCN(CC)CCOC(=O)C1(c2ccc([N+](=O)[O-])cc2)CCCC1	inactive	
O=C(NCCCCCCNC(=O)ON=C1CCCCC1)ON=C1CCCCC1	inactive	
C[N+](C)(CCCCCC[N+](C)(C)CCCN1C(=O)c2ccccc2C1=O)CCCN1C(=O)c2ccccc2C1=O	inactive	
C[C@H](CCC(=O)O)[C@H]1CC[C@H]2[C@H]3C(CC[C@]12C)[C@@]1(C)CC[C@@H](O)C[C@H]1C[C@H]3O (stereo not given in full)	inactive	

SMILES	Potency	activity change, negative = inhibition
C[C@H]1O[C@@H](O[C@H]2[C@@H](O)C[C@H](O[C@H]3[C@@H](O)C[C@H](O[C@H]4CC[C@]5(C)C6C[C@@H](O)[C@]7(C)[C@@H](C8=CC(=O)OC8)CC[C@]7(O)C6CC[C@@H]5C4)O[C@@H]3C)O[C@@H]2C)C[C@H](O)[C@@H]1O (stereo not given in full)	inactive	
O=c1c(O)c(Br)ccc2c(Br)c(O)c(O)c(O)c12	inactive	
CCCC(=O)NCCc1c(I)[nH]c2ccc(OC)cc12	inactive	
C=C1CC[C@H](O)C/C1=C/C=C1\CCC[C@]2(C)C([C@H](C)CCCC(C)(C)O)CC[C@@H]12 (stereo not given in full)	inactive	
CC1(COc2ccc(C[C@H]3SC(=O)NC3=O)cc2)CCCCC1	inactive	
CC(CCCCC(=O)Nc1ccc(C(F)(F)F)cc1)NCCc1cnc[nH]1 (stereo not given)	inactive	
c1ncc(CC2CCNCC2)[nH]1	inactive	
O=C(O)c1c(Sc2ccccc2)c2cc(Cl)ccc2n1Cc1ccc(Cl)cc1	inactive	
c1ccc(N2CCN(CCCOc3ccc4c(c3)OCO4)CC2)cc1	inactive	
c1csc(CNc2ncnc3ccc(-c4ccc5c(c4)OCO5)cc23)c1	inactive	
CCCCCCCCCCC/C=C\C/C=C\CCCC(=O)O		-21.5% [at 3.88 µM]
C[C@H](NC[C@H](O)CP(=O)(O)CC1CCCCC1)c1ccc(Cl)c(Cl)c1	inactive	
CCCCc1nc2ccn(CC(=O)N(C)C)c(=O)c2n1Cc1ccc(-c2ccccc2-c2nn[nH]n2)cc1	inactive	
CC(C)[C@@H]1C(=O)N(S(C)(=O)=O)[C@H]2CCN(C(=O)/C=C\CN3CCCCC3)[C@@H]12	inactive	
C=C1CC2COC(=O)C2(Cc2ccc3ccccc3c2)C1 (stereo not given)	inactive	
COc1cc(OC)c(C(=O)CCCCN2CCC3(CC2)NC(=O)NC3=O)cc1NS(=O)(=O)c1ccc(C(F)(F)F)cc1	inactive	
CCC(C)(C)C(=O)O[C@@H]1C[C@@H](C)C=C2C=C[C@H](C)[C@H](CC[C@@H]3C[C@@H](O)CC(=O)O3)[C@H]21	inactive	
N[C@@H](Cc1cc(I)c(Oc2ccc(O)cc2)c(I)c1)C(=O)O	inactive	
NC1(C(=O)O)CCC1	inactive	
N[C@@H](C(=O)O)c1ccc(P(=O)(O)O)cc1	inactive	
